Among the data in PubChem BioAssay (NCATS) are outcome and Potency values, retold here.

A short description of assay [1]: S16 Schwann cell viability assay (CellTiter-Glo assay) (AID 624031).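 Note: native untransfected S16 rat Schwann cells; nearly all actives have a fitted effect of over 70% in size.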 In a few lines:
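Following overnight culture in 10% FBS DMEM, parental S16 rat Schwann cells are dosed for 24 h at 37 °C. Viability is read as CellTiter-Glo luminescence and expressed as % activity relative to DMSO (0%) and no-cell wells.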
On the technique in general: ATP-based viability assays read luminescence as a measure of living cells.

Assay [2] has as its system AA1029. Put plainly: qHTS profiling for inhibitors of Plasmodium falciparum proliferation (AID 504749). Note: nearly all actives have a fitted effect of over 60% in size. Note: potency is the fitted concentration of half-maximal effect. To be noted: P. falciparum in erythrocytes, SYBR Green DNA, 72 h; series mostly up to 12.8 µM. In a few lines:
(§1)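 Three-day growth assay of blood-stage parasites in erythrocytes (0.3% parasitemia, 2.5% hematocrit) at 37 C, 5% CO2, quantified by SYBR Green DNA staining after overnight detergent lysis.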
(Quantitative high-throughput screening tests each substance at several concentrations.)

In assay [3] the test system is ATS189. The assay is described as above. To be noted: P. falciparum in erythrocytes, SYBR Green DNA, 72 h; series mostly up to 12.8 µM. In a few lines:
as §1

For assay [4], the system named is CP191. The assay is described as above. Conditions: P. falciparum in erythrocytes, SYBR Green DNA, 72 h; series mostly up to 12.8 µM. In a few lines:
as §1

Assay [5] concerns CP192. The description is as above. To be noted: P. falciparum in erythrocytes, SYBR Green DNA, 72 h; series mostly up to 12.8 µM. A digest of the protocol: as §1
Assay [6] has as its system CP215. The assay is described as above. Conditions: P. falciparum in erythrocytes, SYBR Green DNA, 72 h; series mostly up to 12.8 µM. A digest of the protocol: as §1
For assay [7], the system named is CP217. The assay is described as above. Conditions: P. falciparum in erythrocytes, SYBR Green DNA, 72 h; series mostly up to 12.8 µM. A digest of the protocol:
as §1

Assay [8] has as its system CP247. The assay is described as above. To be noted: P. falciparum in erythrocytes, SYBR Green DNA, 72 h; series mostly up to 12.8 µM. In a few lines: as §1
The subject of assay [9] is CP250. Described as above. To be noted: P. falciparum in erythrocytes, SYBR Green DNA, 72 h; series mostly up to 12.8 µM. In a few lines: as §1
In assay [10] the test system is CP260. Described as above. Conditions: P. falciparum in erythrocytes, SYBR Green DNA, 72 h; series mostly up to 12.8 µM. In a few lines: as §1
The subject of assay [11] is CP265. The assay is described as above. Conditions: P. falciparum in erythrocytes, SYBR Green DNA, 72 h; series mostly up to 12.8 µM. A digest of the protocol: as §1
The subject of assay [12] is CP335. Described as above. To be noted: P. falciparum in erythrocytes, SYBR Green DNA, 72 h; series mostly up to 12.8 µM. In a few lines: as §1
Assay [13] relates to DFO2036. The description is as above. Conditions: P. falciparum in erythrocytes, SYBR Green DNA, 72 h; series mostly up to 12.8 µM. In a few lines: as §1
Assay [14] concerns DIV17. The description is as above. To be noted: P. falciparum in erythrocytes, SYBR Green DNA, 72 h; series mostly up to 12.8 µM. In a few lines:
as §1

For assay [15], the system named is Dd2. The description is as above. To be noted: P. falciparum in erythrocytes, SYBR Green DNA, 72 h; series mostly up to 12.8 µM. A digest of the protocol: as §1
Assay [16] concerns ICS. The assay is described as above. Conditions: P. falciparum in erythrocytes, SYBR Green DNA, 72 h; series mostly up to 12.8 µM. In a few lines: as §1
The test system of assay [17] is P93_24. The assay is described as above. To be noted: P. falciparum in erythrocytes, SYBR Green DNA, 72 h; series mostly up to 12.8 µM. A digest of the protocol: as §1
The test system of assay [18] is P94_40. The description is as above. To be noted: P. falciparum in erythrocytes, SYBR Green DNA, 72 h; series mostly up to 12.8 µM. In a few lines:
as §1

The test system of assay [19] is W2. The assay is described as above. To be noted: P. falciparum in erythrocytes, SYBR Green DNA, 72 h; series mostly up to 12.8 µM. A digest of the protocol:
as §1

Assay [20] relates to TAB113. The description is as above. Conditions: P. falciparum in erythrocytes, SYBR Green DNA, 72 h; series mostly up to 12.8 µM. In a few lines: as §1

Each structure is given as a SMILES string. Records with an inconclusive call do not appear. Activity calls are given as the source filed them. Calls come from the whole dose curve; as a rule, active = well fitted curve in the direction sought with a large enough effect; inconclusive = small, poorly fitted or top-dose-only effect, or another doubt; inactive = no such curve, though single readings can be large; an effect the other way counts as inactive or inconclusive.

As to `CC1(C)S[C@H]2C(NC(=O)[C@@H](N)c3ccc(O)cc3)C(=O)N2[C@@H]1C(=O)O` (some centres undefined), the compound was called inactive in [1]. Also, the Potency entry in assay [2], in assay [3], in [4], in assay [5], in assay [6] and in assay [7] was “inactive” throughout. Further, the Potency entry in assay [8], in assay [9], in [10], in assay [11], in assay [12] and in [13] was “inactive” throughout. The Potency result in assay [14], in assay [15], in assay [16], in assay [17], in assay [18] and in assay [19] was “inactive” each time.
With `CC(=O)O[C@@]1(C(C)=O)CCC2C3CC(C)C4=CC(=O)CC[C@@]4(C)C3CC[C@]21C` (some centres undefined), the Potency result in assay [5], in assay [6], in [14] and in assay [19] was “inactive” in each case. Further, in [18], the Potency was 12.6 µM (active).
With `NC(CCC(=O)N[C@@H](CS)C(=O)NCC(=O)O)C(=O)O` (some centres undefined), the Potency was 8.91 µM (active) in [3]; 8.91 µM (active) in assay [4]; 7.94 µM (active) in assay [10]; 7.94 µM (active) in [11]; 6.01 µM (active) in [12]; 6.31 µM (active) in [13]. The Potency in [14] is 2.69 µM (active); in assay [15], 5.01 µM (active); in assay [16], 1.26 µM (active); in assay [17], 3.16 µM (active); in [18], 3.55 µM (active); in assay [20], 7.94 µM (active). Besides, the Potency in [19] is 3.01 µM (active).
Regarding `N[C@@H]1C(O)OC(CO)C(O)C1O` (some centres undefined), the compound was called inactive in assay [1]. In addition, the Potency entry in [2], in assay [3], in assay [4], in assay [7], in [8] and in assay [9] was “inactive” throughout. Also, the Potency entry in assay [10], in assay [11], in assay [12], in [13], in assay [14] and in [15] was “inactive” each time. For the same compound, the Potency result in assay [16], in assay [17], in assay [20] and in assay [19] was “inactive” throughout.
Turning to `CC(=O)OCC(=O)[C@@]12OC3(CCCC3)OC1CC1C3CCC4=CC(=O)C=C[C@@]4(C)[C@]3(F)C(O)C[C@]12C` (some centres undefined), the outcome in assay [1] was inactive. In addition, the Potency result in assay [5] and in assay [9] was “inactive” in each case. In addition, the Potency in [16] was 12.6 µM (active); in [18], 12.6 µM (active); in assay [19] it was 10.7 µM (active).
On to `CCC(C)C(=O)OC1CC(O)C=C2C=CC(C)C(CCC(O)CC(O)CC(=O)O)C21` (centres undefined), for which the result in assay [1] was inactive. Also, the Potency entry in assay [2], in assay [4], in [5], in assay [6], in assay [7] and in assay [8] was “inactive” in each case. Besides, the Potency result in assay [9], in [10], in assay [11], in assay [12], in assay [13] and in assay [14] was “inactive” in each case. Further, the Potency result in [15], in assay [16], in [17], in assay [18], in assay [20] and in assay [19] was “inactive” each time.
As for `CC(C)Oc1ccc2c(=O)cc(-c3ccccc3)oc2c1`, the call in assay [1] was inactive. Moreover, the Potency entry in [2], in assay [3], in assay [4], in [5], in assay [6] and in assay [7] was “inactive” in each case. Moreover, the Potency result in [8], in assay [10], in [11], in assay [12], in assay [13] and in [14] was “inactive” throughout. For the same compound, the Potency result in assay [15], in assay [16], in [18] and in assay [20] was “inactive” throughout. Further, the Potency in assay [19] was 0.0478 µM (active).
For `CCC1OC(=O)CC(O)C(C)[C@@H](O[C@@H]2OC(C)[C@H](O[C@@H]3C[C@@](C)(O)C(O)C(C)O3)C(N(C)C)C2O)[C@H](CC=O)CC(C)C(=O)/C=C/C(C)=C/[C@@H]1COC1OC(C)C(O)C(OC)[C@@H]1OC` (some centres undefined), in [1], the result was inactive. Moreover, the Potency in [10] is 1.12 µM (active); in assay [12], 1.35 µM (active); in assay [15] it was 0.891 µM (active); in [16], 2.82 µM (active); in [19], 0.849 µM (active).
On to `C[C@@]12CCC(=O)C=C1C=CC1C2CC[C@]2(C)C1CC[C@@]21CCC(=O)O1` (some centres undefined), for which the compound was called inactive in [1]. In addition, the Potency result in assay [2], in assay [4], in assay [5], in [6], in assay [10] and in [11] was “inactive” each time. Also, the Potency result in assay [12], in [13], in assay [14], in assay [15], in assay [17] and in [18] was “inactive” each time. Further, the Potency entry in assay [20] and in [19] was “inactive” each time.
`C[C@@]12C=CC(=O)C=C1CCC1C3CC(O)[C@@](O)(C(=O)CO)[C@]3(C)CC(O)[C@]12F` (some centres undefined): the compound was classed as inactive in assay [1]. The Potency entry in assay [2], in assay [3], in assay [4], in [5], in assay [6] and in assay [7] was “inactive” each time. Moreover, the Potency entry in [8], in assay [9], in assay [10], in assay [11], in assay [12] and in assay [13] was “inactive” throughout. Moreover, the Potency result in assay [14], in assay [15], in [16], in assay [17], in assay [18] and in assay [20] was “inactive” throughout. In addition, the Potency result in assay [19] is “inactive”.
Regarding `CCCCCCCCCc1ccc(OCCOCCOCCOCCOCCOCCOCCOCCOCCO)cc1`, the Potency result in assay [2], in assay [5], in assay [9], in assay [10], in assay [11] and in assay [13] was “inactive” throughout. In addition, the Potency entry in assay [18] and in [20] was “inactive” each time. The Potency in assay [19] was 15.1 µM (active).
`OCC1OC(n2cnc3c(=S)nc[nH]c32)C(O)C1O` (centres undefined): the compound was called inactive in [1]. Also, the Potency result in assay [2], in [3], in assay [4], in [5], in assay [6] and in assay [7] was “inactive” throughout. The Potency entry in assay [8], in assay [9], in assay [10], in assay [11], in assay [12] and in assay [13] was “inactive” each time. Further, the Potency entry in [14], in [15], in [16], in assay [17], in assay [18] and in [20] was “inactive” each time.
For `CC1C2CCC3C4CC=C5CC(N(C)C)CC[C@@]5(C)C4CC[C@@]32CN1C` (some centres undefined), the call in assay [1] was inactive. Besides, the Potency result in assay [2], in assay [3], in assay [4], in assay [5], in assay [6] and in assay [7] was “inactive” throughout. Also, the Potency entry in assay [8], in assay [9], in assay [11], in [12], in assay [13] and in assay [14] was “inactive” each time. Further, the Potency result in [15], in assay [16], in assay [17], in [18] and in [20] was “inactive” throughout.
